# Hit rate of the full screen: of about 5,500 compounds, about 2,000 (36%) were called active. About 18% were inconclusive and are not listed. The list shows a part of the results. A number with no mark means an inactive call. No stated cut-off is given here; in the data, active means normalized growth mostly below about 0.91 (no sharp cut-off); inconclusive means no clear call, values can overlap the other calls; inactive means mostly above about 0.92.
# Experiment: chemical genetic growth profiling, strain panel (AID 1159580);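 further: tested at 20 µM; growth read once vehicle control cultures reached saturation at 30 °C; 1 = growth at the plate median or of vehicle wells; lower values mean less growth of the strain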
# Conditions: S. cerevisiae deletion strains, growth OD
# [1] = locus YAL013W, strain DEP1, active compounds read low
# [2] = locus YBR229C, strain ROT2, active compounds read low
# [3] = locus YDL101C, strain DUN1, active compounds read low
# [4] = locus YDR150W, strain NUM1, active compounds read low
# [5] = locus YEL061C, strain CIN8, active compounds read low
# [6] = locus YGR078C, strain PAC10, active compounds read low
# [7] = locus YGR229C, strain SMI1, active compounds read low
# [8] = locus YHR030C, strain SLT2, active compounds read low
# [9] = locus YHR087W, strain rtc3, active compounds read low
# [10] = locus YJL187C, strain SWE1, active compounds read low
# [11] = locus YJR043C, strain POL32, active compounds read low
# [12] = locus YJR075W, strain HOC1, active compounds read low
# [13] = locus YLR039C, strain RIC1, active compounds read low
# [14] = locus YLR058C, strain SHM2 (second series), active compounds read low
# [15] = locus YLR085C, strain ARP6, active compounds read low
# [16] = locus YLR262C, strain YPT6, active compounds read low
# [17] = locus YML094W, strain GIM5, active compounds read low
# [18] = locus YMR219W, strain ESC1, active compounds read low
# [19] = locus YMR263W, strain SAP30, active compounds read low
# [20] = locus YNL153C, strain GIM3, active compounds read low
# [21] = locus YNL298W, strain CLA4 (second series), active compounds read low
# [22] = locus YNL322C, strain KRE1, active compounds read low
# [23] = locus YNR030W, strain Alg12, active compounds read low
# [24] = locus YPL055C, strain LGE1, active compounds read low
# [25] = locus YPL241C, strain CIN2, active compounds read low
# [26] = locus YPR135W, strain CTF4, active compounds read low
smiles,measurement,setting,value
COc1ccc(-n2c(=S)[nH]c(=O)c3cccnc32)cc1,normalized growth,[1],1
same,normalized growth,[2],1.01
same,normalized growth,[3],1.04
same,normalized growth,"locus YDL134C, strain PPH21, active compounds read low",0.996
same,normalized growth,[4],0.985
same,normalized growth,[5],1
same,normalized growth,[6],1.04
same,normalized growth,[7],0.993
same,normalized growth,[8],1.06
same,normalized growth,[9],0.954
same,normalized growth,[10],0.99
same,normalized growth,[11],1.04
same,normalized growth,[12],0.993
same,normalized growth,[13],0.999
same,normalized growth,[14],0.991
same,normalized growth,[15],1.03
same,normalized growth,[16],0.988
same,normalized growth,[17],0.983
same,normalized growth,[18],0.999
same,normalized growth,[19],1.02
same,normalized growth,[20],1.02
same,normalized growth,[21],1
same,normalized growth,[22],1.01
same,normalized growth,[23],0.994
same,normalized growth,[24],0.973
same,normalized growth,[25],0.991
same,normalized growth,[26],1.05
CCN(CC)CCOC(=O)c1cc(Cl)c(N)cc1OC,normalized growth,"locus YAL040C, strain CLN3, active compounds read low",0.981
same,normalized growth,"locus YCL061C, strain MRC1 (second series), active compounds read low",1.01
same,normalized growth,[4],1
same,normalized growth,"locus YDR363W, strain ESC2, active compounds read low",1
same,normalized growth,"locus YER002W, strain NOP16, active compounds read low",1.02
same,normalized growth,[6],1.01
same,normalized growth,[7],1.01
same,normalized growth,[12],1.01
same,normalized growth,[19],1
same,normalized growth,"locus YMR307W, strain GAS1, active compounds read low",1
same,normalized growth,"locus YNL128W, strain TEP1, active compounds read low",1
same,normalized growth,[20],1
same,normalized growth,"locus YNL175C, strain NOP13, active compounds read low",1
same,normalized growth,"locus YNL197C, strain WHI3, active compounds read low",1.01
same,normalized growth,"locus YNL224C, strain SQS1, active compounds read low",1
same,normalized growth,"locus YOR083W, strain WHI5 (second series), active compounds read low",1.01
same,normalized growth,[24],0.954
same,normalized growth,[25],1
COc1cc(Cl)ccc1N/N=C(/C#N)C(N)=O,normalized growth,"locus YAR019C, strain CDC15, active compounds read low",0.106 (active)
same,normalized growth,"locus YBL105C, strain PKC1, active compounds read low",0.0965 (active)
same,normalized growth,"locus YBR135W, strain CKS1, active compounds read low",0.109 (active)
same,normalized growth,"locus YBR136W, strain MEC1, active compounds read low",0.104 (active)
same,normalized growth,"locus YBR160W, strain CDC28, active compounds read low",0.104 (active)
same,normalized growth,"locus YDL017W, strain CDC7, active compounds read low",0.0952 (active)
same,normalized growth,"locus YDL028C, strain MPS1, active compounds read low",0.111 (active)
same,normalized growth,[3],0.124 (active)
same,normalized growth,"locus YDL108W, strain KIN28, active compounds read low",0.114 (active)
same,normalized growth,"locus YDL132W, strain cdc53, active compounds read low",0.102 (active)
same,normalized growth,"locus YDL214C, strain PRR2, active compounds read low",0.116 (active)
same,normalized growth,"locus YDR052C, strain DBF4, active compounds read low",0.0987 (active)
same,normalized growth,"locus YDR054C, strain cdc34, active compounds read low",0.104 (active)
same,normalized growth,"locus YDR226W, strain ADK1, active compounds read low",0.103 (active)
same,normalized growth,"locus YDR477W, strain SNF1, active compounds read low",0.115 (active)
same,normalized growth,"locus YER123W, strain YCK3, active compounds read low",0.112 (active)
same,normalized growth,"locus YER133W, strain GLC7, active compounds read low",0.12 (active)
same,normalized growth,"locus YFL009W, strain cdc4, active compounds read low",0.109 (active)
same,normalized growth,"locus YFL029C, strain CAK1, active compounds read low",0.109 (active)
same,normalized growth,"locus YFR003C, strain YPI1, active compounds read low",0.0947 (active)
same,normalized growth,"locus YFR019W, strain FAB1, active compounds read low",0.112 (active)
same,normalized growth,"locus YFR028C, strain CDC14, active compounds read low",0.106 (active)
same,normalized growth,"locus YGR040W, strain KSS1, active compounds read low",0.112 (active)
same,normalized growth,"locus YGR052W, strain FMP48, active compounds read low",0.153 (active)
same,normalized growth,"locus YGR092W, strain DBF2, active compounds read low",0.11 (active)
same,normalized growth,[8],0.194 (active)
same,normalized growth,"locus YHR079C, strain IRE1, active compounds read low",0.214 (active)
same,normalized growth,"locus YHR082C, strain KSP1, active compounds read low",0.221 (active)
same,normalized growth,"locus YHR205W, strain SCH9, active compounds read low",0.0135 (active)
same,normalized growth,"locus YIL147C, strain SLN1, active compounds read low",0.107 (active)
same,normalized growth,"locus YJL095W, strain BCK1, active compounds read low",0.189 (active)
same,normalized growth,"locus YJL128C, strain PBS2, active compounds read low",0.103 (active)
same,normalized growth,"locus YJL157C, strain FAR1, active compounds read low",0.105 (active)
same,normalized growth,"locus YJR016C, strain ILV3, active compounds read low",0.0991 (active)
same,normalized growth,"locus YJR066W, strain TOR1 (second series), active compounds read low",0.112 (active)
same,normalized growth,"locus YJR066W, strain TOR1, active compounds read low",0.181 (active)
same,normalized growth,"locus YKL048C, strain ELM1, active compounds read low",0.128 (active)
same,normalized growth,"locus YKL067W, strain YNK1, active compounds read low",0.119 (active)
same,normalized growth,"locus YKL101W, strain HSL1, active compounds read low",0.106 (active)
same,normalized growth,"locus YKL193C, strain SDS22, active compounds read low",0.106 (active)
same,normalized growth,"locus YKL203C, strain TOR2, active compounds read low",0.116 (active)
same,normalized growth,"locus YLR113W, strain HOG1, active compounds read low",0.262 (active)
same,normalized growth,"locus YLR133W, strain CKI1, active compounds read low",0.111 (active)
same,normalized growth,"locus YLR403W, strain SFP1, active compounds read low",0.00868 (active)
same,normalized growth,"locus YML070W, strain DAK1, active compounds read low",0.114 (active)
same,normalized growth,"locus YMR001C, strain CDC5, active compounds read low",0.108 (active)
same,normalized growth,"locus YMR205C, strain PFK2 (second series), active compounds read low",0.104 (active)
same,normalized growth,"locus YMR277W, strain FCP1, active compounds read low",0.106 (active)
same,normalized growth,"locus YNL006W, strain LST8, active compounds read low",0.0981 (active)
same,normalized growth,"locus YNL020C, strain ARK1, active compounds read low",0.11 (active)
same,normalized growth,"locus YNL161W, strain CBK1, active compounds read low",0.106 (active)
same,normalized growth,"locus YNL183C, strain NPR1, active compounds read low",0.148 (active)
same,normalized growth,"locus YNL207W, strain RIO2, active compounds read low",0.107 (active)
same,normalized growth,"locus YNL222W, strain SSU72, active compounds read low",0.105 (active)
same,normalized growth,"locus YNL307C, strain MCK1 (second series), active compounds read low",0.12 (active)
same,normalized growth,"locus YOL078W, strain AVO1, active compounds read low",0.105 (active)
same,normalized growth,"locus YOL136C, strain PFK27, active compounds read low",0.115 (active)
same,normalized growth,"locus YOR061W, strain CKA2, active compounds read low",0.0994 (active)
same,normalized growth,"locus YOR119C, strain RIO1, active compounds read low",0.115 (active)
same,normalized growth,"locus YOR231W, strain MKK1, active compounds read low",0.231 (active)
same,normalized growth,"locus YOR329C, strain SCD5, active compounds read low",0.102 (active)
same,normalized growth,"locus YPL031C, strain PHO85, active compounds read low",0.107 (active)
same,normalized growth,"locus YPL153C, strain RAD53, active compounds read low",0.111 (active)
same,normalized growth,"locus YPL204W, strain HRR25, active compounds read low",0.117 (active)
same,normalized growth,"locus YPL209C, strain IPL1, active compounds read low",0.0959 (active)
same,normalized growth,"locus YPL256C, strain CLN2, active compounds read low",0.231 (active)
same,normalized growth,"locus YPR025C, strain CCL1, active compounds read low",0.107 (active)
same,normalized growth,"locus YPR106W, strain ISR1, active compounds read low",0.0943 (active)
same,normalized growth,"locus YPR111W, strain DBF20, active compounds read low",0.108 (active)
same,normalized growth,"strain NNK1, active compounds read low",0.0995 (active)
same,normalized growth,"strain TSCII, active compounds read low",0.107 (active)
COC(=O)c1ccc(Cl)cc1NS(=O)(=O)c1ccc(OC)c(OC)c1,normalized growth,[1],1.01
same,normalized growth,[2],0.976
same,normalized growth,[3],0.987
same,normalized growth,[4],1.04
same,normalized growth,[5],1.01
same,normalized growth,[6],0.986
same,normalized growth,[7],1.02
same,normalized growth,[8],0.969
same,normalized growth,[9],1.02
same,normalized growth,[10],1
same,normalized growth,[11],0.978
same,normalized growth,[12],0.984
same,normalized growth,"locus YKL190W, strain CNB1, active compounds read low",1.01
same,normalized growth,[13],0.934
same,normalized growth,[14],1.01
same,normalized growth,[15],1.01
same,normalized growth,[16],0.947
same,normalized growth,[17],1.03
same,normalized growth,[18],1
same,normalized growth,[19],0.986
same,normalized growth,[20],0.996
same,normalized growth,[21],0.989
same,normalized growth,[22],1
same,normalized growth,[23],0.998
same,normalized growth,[24],0.966
same,normalized growth,[25],1.01
same,normalized growth,[26],0.999

# From PubChem BioAssay AID1159580 (chemical genetic matrix, 2015)
